Reference: PubChem BioAssay (EPA / NIEHS)
Active and inactive are the calls of the source. The calls were made as follows: active = hit-call score of the fitted dose curve at least 0.9, where 1 is the maximum; inactive = score below 0.9.

Experiment: ATG_TGFb_CIS: Attagene CIS-FACTORIAL HepG2 Assay for human Transforming Growth Factor (TGF) (AID 2282967)
Conditions: HepG2 Attagene CIS TGFb reporter, mRNA transcription; actives raise or lower the signal
Procedure: ATG_CIS is a cell-based, multiplexed-readout assay that uses HepG2, a human liver cell line, with measurements taken at 24 hours after chemical dosing in a 24-well plate.ATG_TGFb_CIS is one of 52 assay component(s) measured or calculated from the ATG_CIS assay. It is designed to make measurements of mRNA induction, a form of inducible reporter, as detected with fluorescence intensity signals by Reverse transcription polymerase chain reaction (RT-PCR) and Capillary electrophoresis technology.Data from the assay component ATG_TGFb_CIS was analyzed into 1 assay endpoint. This assay endpoint, ATG_TGFb_CIS, was analyzed with bidirectional fitting relative to DMSO as the negative control and baseline of activity. Using a type of inducible reporter, measures of mRNA for gain or loss-of-signal activity can be used to understand the reporter gene at the transcription factor-level as they relate to the gene TGFB1. Furthermore, this assay endpoint can be referred to as a primary readout, because this assay has produced multiple assay endpoints where this one serves a reporter gene function. To generalize the intended target to other relatable targets, this assay endpoint is annotated to the growth factor intended target family, where the subfamily is transforming growth factor beta.
Human liver HepG2 cells are transiently transfected with multiple reporter transcription units (MRTUs) in 6-well plates using FuGene 6 reagent (Roche; 3 ml FuGene/1 mg DNA). The MRTU constructs are regulated by a cis-regulating element (promoter). […] A major difference between the CIS and TRANS system is that in CIS activities of endogenous TFs are measured, whereas the TRANS assay evaluates changes in activities of exogenous, chimeric NR-Gal4 proteins. […] At the end of 24 hour incubation, total RNA was isolated using TriZol reagent (Invitrogen). The isolated RNA is then reverse-transcribed using oligo(dT) primer and Mo-MLV reverse transcriptase (Invitrogen) with DNAse I (Ambion) treatment for 30 min. The one-tenth of the produced cDNA was amplified by PCR using Taq DNA polymerase (Invitrogen) and two reporter sequence-specific primers. The PCR products were fluorescently labeled by primer extension with 6-arboxyfluorescein (6-FAM) 5'-labeled reporter sequence-specific primer (2 min at 95 C, 20 s at 68 C and 10 min at 72 C) and these products were digested with 5U of HpaI (New England Biolabs) for 2h at 37 C. The fragments were purified using Qiaquick PCR columns (Qiagen), analyzed on an ABI 3130xL genetic analyzer (Applied Biosystems) with peak positions identified by using a set of X-rhodamine (ROX)-labeled MapMarker1000 molecular weight standards (BioVentures). The raw capillary electrophoresis data was processed using Attagraph software (Attagene).

outcome, inactive:
CCOC(=O)[C@H](C)O
CNC(=S)NN
C=CCCCCCCCCC(=O)OCCCC
CCN(CCO)c1cccc(C)c1
CCCCCCCC/C=C\CCCCCCCC(=O)OCCO
O=CC1CC1
CCCCC(CC)COC(=O)c1ccccc1 (stereo not given)
O=C(c1ccccc1)C1CCC1
C=C(C)[C@@H]1CCC2=CCC[C@@H](C)[C@]2(C)C1
CCOc1ccc(N)c([N+](=O)[O-])c1
CN(C)CCCN(C)C
C=C(C)C(=O)OCCO
OCCNCc1ccccc1
O=C(O)c1cc(Cl)cc([N+](=O)[O-])c1Cl
Cc1ccc2c(c1)C(=O)c1ccccc1C2=O
N#CCc1ccc(Cl)cc1Cl
CCCCCCCCc1ccc(Nc2ccc(CCCCCCCC)cc2)cc1
COc1ccc([C@@H]2CC(=O)c3c(O)cc(O[C@@H]4O[C@H](CO[C@@H]5O[C@@H](C)[C@H](O)[C@@H](O)[C@H]5O)[C@@H](O)[C@H](O)[C@H]4O)cc3O2)cc1OC
CC(C)c1ccc2c(C(C)C)cc(C(C)C)c(S(=O)(=O)O)c2c1
CCCCCCCCO[C@@H]1O[C@H](CO)[C@@H](O)[C@H](O)[C@H]1O
C[C@]12C=CC(=O)C=C1CC[C@@H]1[C@@H]2[C@@H](O)C[C@@]2(C)[C@H]1CC[C@]2(O)C(=O)CO
CC(C)=CCC/C(C)=C\C#N
Cc1ccc(OC(=O)CC(C)C)cc1
CCC(C)C=O (stereo not given)
Cc1cccc(C(=O)O)c1
CCCCCc1ccc(Cl)cc1
N=c1ccn2c(n1)O[C@H]1[C@H](O)[C@@H](CO)O[C@H]12
CC1=CC[C@H](C(C)C)C=C1
CCN(CCC#N)c1ccc(N=Nc2c(Cl)cc([N+](=O)[O-])cc2Cl)cc1
c1ccc(-c2ccccn2)nc1
CC(=O)Nc1ccc2c(c1)Cc1cc(NC(C)=O)ccc1-2
C[Si](C)O[Si](C)(C)O[Si](C)(C)O[Si](C)C
CCCc1ccc(OC)cc1
C=C(C)[C@H]1CC=C(C)CC1
Nc1ccc(N)c(Cl)c1
CC(C)CCCCCOC(=O)CCS
Nc1ccc(Cl)cc1Cl
O=c1cc[nH]c(=S)[nH]1
COCC(C)N (stereo not given)
COc1cc(NC(=O)CC(C)=O)c(OC)cc1Cl
